CHX counter – counter-screen hit for Shiga toxin inhibitors, cycloheximide; AID 2314; max response, %; cell reporter, cycloheximide protein synthesis inhibition counterscreen; 300,000 tested, 12% active; in the data active means max response mostly above about 13%, no sharp cut-off; inactive means mostly below about 14%; further: read at 38.3 µM for the half of the compounds with a filed dose; 0% is about no effect
Pf growth 48h – P. falciparum growth inhibition at 48 hours (one generation). P. falciparum luciferase growth in erythrocytes, 48 h. Potency, µM (doses to about 28.7 µM), for inactives: at the highest dose activity change, negative = inhibition, hits mostly inhibitors. 310,000 tested, 5.9% active. AID 504832; further: potency means the concentration at half of the fitted maximal effect; on the % scale 0 is the no-effect control and ±100 the full control effect
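Erythrocytes infected with P. falciparum carrying an integrated firefly luciferase reporter (2% hematocrit, 0.1% parasitemia final) were exposed to compounds in RPMI 1640 with 0.5% Albumax at 37 C, 5% CO2. Growth inhibition was scored as reduced luminescence.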
Pf growth 96h – P. falciparum growth inhibition at 96 hours | P. falciparum luciferase reporter growth, 96 h | Potency, µM (series often up to 28.7 µM), for inactives: top-dose activity change, negative = inhibition, usual class: inhibitors | 320,000 tested, 6.9% active; further: potency means the concentration at half of the fitted maximal effect; on the % scale 0 is the no-effect control and ±100 the full control effect
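Two parasite generations (96 h, 37 C, 5% CO2) of compound exposure in infected erythrocytes (0.05% parasitemia, 2% hematocrit). Luciferase-reporter P. falciparum; decreased luminescence indicates inhibited growth, aimed at apicoplast-acting delayed death.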
Shiga inhibitor – inhibitors of Shiga toxin in Vero cells; 290,000 tested, 9.2% active; Vero cells, Shiga toxin protein synthesis inhibition reporter; inhibition, % at 38.7 µM; in the data active means inhibition mostly above about 28%, no sharp cut-off; inactive means mostly below about 43%; further: 0% is about no effect
The depositor's hits bear a star; ? = inconclusive; nt = no result given; [ ] = remark or other dose. In the library only some 21% were active in any assay of this set; here they are far more common. Unless noted, the call rests on the fitted dose curve; in most records, active means well fitted inhibition curve with a large enough effect; inconclusive means small, poorly fitted or top-dose-only effect, or another doubt; inactive means no such curve, though single readings can be large or run the other way.

SMILES	CHX counter	Pf growth 48h	Pf growth 96h	Shiga inhibitor
COc1ccc(Nc2c(C)cccc2C)cc1	-5	0%	1%	-10
CN(C)c1ccc(S(=O)(=O)NCC(=O)NCCC2=CCCCC2)cc1[N+](=O)[O-]	nt	12µM*	?	nt
O=c1cc(/C=C/c2c(F)cccc2Cl)[nH]c2ccccc12	54*	0.93µM*	6%	63*
COc1ccc(N(C(=O)c2cnccn2)C(C(=O)NC2CCCCC2)c2ccccc2)cc1 (configuration not stated)	6	-16%	-14%	-20
NC(=O)C1c2ccccc2CCc2ccccc21	nt	-5%	?	nt
Cc1ccc[n+](-c2[nH]c(=O)sc2/C=N/NC(=O)c2ccccc2[O-])c1	2	9%	-19%	1
Cc1n[nH]c(C)c1S(=O)(=O)Nc1ccc2c(c1)OCCO2	51*	195%	51%	36*
O=C1CC(N(CCc2ccccc2)C(=S)Nc2cc(Cl)ccc2Cl)C(=O)N1c1c(Cl)cccc1Cl (configuration not stated)	-1	?	10µM*	-4
CCOC(=O)C1CCCN(C(=O)c2cc3cc(F)ccc3[nH]2)C1 (configuration not stated)	6	?	?	42
CC(OC(=O)CCCCCN=C1NS(=O)(=O)c2ccccc21)C(=O)Nc1cc(Cl)cc(Cl)c1 (configuration not stated)	-3	26%	29%	-9
CCC1=C(OC(=O)N(CC)CC)N2C(=O)OC(=NCC(=O)OC)[C@]2(C)[C@H]2C1=CC[C@H]1C(=O)N(C)C(=O)[C@H]12	-6	31%	54%	-8
O=C(CN1CCCC1)Nc1ccc(Cl)cc1C(F)(F)F	2	25%	12%	6
CC(C)NC(=O)CC1C(=O)N(Cc2ccccc2)C(C)c2nc3ccccc3n21 (configuration not stated)	-6	-2%	-24%	-8
CCN1CCN(c2cc(C)c3cc(NC(=O)c4ccncc4)ccc3n2)CC1	-3	nt	-4%	-21
N/C(=N\OC(=O)COc1ccc2ccccc2c1)c1ccncc1	31*	42%	-8%	34*
Cn1ccnc1SCC(=O)Nc1sccc1C#N	11*	18%	63%	14
Clc1ccc(CNc2nc(CN3CCOCC3)nc3scc(-c4ccccc4)c23)cc1	1	?	3.7µM*	-2
Cc1ccc(C(=O)Nc2ncc(Cc3ccccc3)s2)o1	42*	376%	-1%	80*
CC1C/C(=N\NC(=S)NC(C)C)CC(C)(C)C1 (configuration not stated)	-4	nt	2.9µM*	-4
COc1ccc(-c2noc(-c3ccc(Cl)cc3[N+](=O)[O-])n2)cc1OC	16*	57%	-21%	16
N/C(=N\OC(=O)c1ccc2ccccc2c1)c1ccccc1Cl	51*	?	25%	176*
CCc1ccc(NC(=S)NC2CC3CCCC(C2)N3Cc2cccs2)cc1 (configuration not stated)	1	?	2.1µM*	-11
CCc1ccccc1N/N=C(/C)c1c(O)cc(C)oc1=O	1	-24%	357%	-6
C/C(CC(=O)Nc1ccc2c(c1)OCCO2)=N\NC(=O)c1cccc(O)c1	33*	28%	?	84*
COc1cc(CNc2ccc3[nH]c(=O)[nH]c3c2)ccc1OCc1cccc(C)c1	21*	0%	-4%	37
SMILES	CHX counter	Pf growth 48h	Pf growth 96h	Shiga inhibitor
Cc1cc(C(=O)Nc2cc(C)on2)on1	-3	33%	?	16
CCOC(=O)c1oc2nc(CC(C)C)c3c(c2c1N)CCC3	-3	?	7.4µM*	-9
COc1ccc(NC(=O)c2ccc(N3CCOCC3)nc2)cc1	-5	-23%	?	-4
O=C(Nc1ccc2c(c1)nc1n2CCN(Cc2ccccc2)C1)NC1CCCCC1	-6	nt	-14%	-5
CCCCN1CCc2c([nH]c3c(C)cccc23)C1=O	42*	nt	?	69*
Cc1ccc(-c2nc(CS(=O)CC(=O)NCCN3CCCCC3C)c(C)o2)cc1 (configuration not stated)	-3	-3%	?	-4
CC(=O)OC[C@H]1O[C@@](COC(C)=O)(O[C@H]2O[C@H](COC(C)=O)[C@@H](OC(C)=O)[C@H](OC(C)=O)[C@H]2OC(C)=O)[C@@H](OC(C)=O)[C@@H]1OC(C)=O	nt	-8%	-15%	nt
O=c1c(C=NCc2cccs2)c(O)n(C2CCCCC2)c(=O)n1C1CCCCC1	-2	nt	?	-8
CCOc1ccc(Nc2nc(-c3cccnc3)cs2)cc1	40*	48%	-4%	57*
c1ccc(CN2CCC(N3CCC(N4CCCCCC4)CC3)CC2)cc1	5	13µM*	8.3µM*	-21
COc1cccc(/C=N/Nc2snc(SC)c2C#N)c1	27*	41%	?	67*
Cc1csc(NC(=O)C2CCCO2)n1 (configuration not stated)	-3	27%	38%	23
O=C(COc1ccc2ccccc2c1)NC1CC1	43*	nt	121%	70*
COC(=O)c1ccc(N2CN=C(c3ccc(C)cc3)NC2=S)cc1	10	-7%	31%	13
Cc1ccc(Cn2c(SCC(C)C)nc3c2c(=O)n(C)c(=O)n3C)cc1	2	3.7µM*	nt	9
Cc1c(C(=O)OCC(=O)N(C)c2ccccc2)oc2ccccc12	28*	15%	53%	50*
C[Si](C)(C)O[Si](C)(C)C	nt	-8%	-2%	nt
COc1ccc(C)cc1NC(=O)Nc1ccccc1	6	nt	-12%	-3
Cc1ccccc1NC(=O)C(C)N1C(=O)c2ccccc2C1=O (configuration not stated)	1	-11%	2.9µM*	nt
CCCCC(CC)C(=O)Nc1cc(C(=O)NCc2ccc(C)cc2)ccc1N1CCC2(CC1)CC(c1cccc(Br)c1)=NO2 (configuration not stated)	nt	2.3µM*	2.1µM*	nt
CN(C)S(=O)(=O)Oc1ccsc1C(=O)Nc1ccc(Br)cc1	3	-1%	6%	45
CC1Cn2c(nnc2-c2cc3ccccc3cc2O)S1 (configuration not stated)	8	1.7µM*	nt	-7
COc1ccc(CNCC(O)(c2ccccc2)c2ccc(Cl)cc2)cc1 (configuration not stated)	10	2.3µM*	2.3µM*	-2
O=C(O)CC1=C(O)C(=O)N(c2ccccc2)C1c1ccc(Br)cc1 (configuration not stated)	-2	?	0%	18
Cc1ccc(NCC(=O)Nc2c(C)n(C)n(-c3ccccc3)c2=O)cc1S(=O)(=O)N(C)C	0	6%	-7%	12
COCCn1c(=NC(=O)c2ccc(S(=O)(=O)N3CCc4ccccc4C3)cc2)sc2cc(S(N)(=O)=O)ccc21	-5	?	7.4µM*	-8
CC1C(=O)N2CCCc3cc(NC(=O)c4ccccc4C(F)(F)F)cc1c32 (configuration not stated)	nt	-8%	?	nt
N#Cc1ccc(Nc2nn3c(=O)c4ccccc4nc3s2)cc1	nt	11%	3%	nt
O=C(NC(=S)NCc1nc2ccccc2[nH]1)c1ccccc1F	45*	484%	438%	105*
COc1ccc(N(C(=O)c2snc(C(N)=O)c2N)C(C(=O)NC2CCCCC2)c2ccc(C)o2)c(OC)c1 (configuration not stated)	5	13µM*	50%	-9
